Experimental findings from PubChem BioAssay AID687001 (Broad Institute, 2013) are described below.

Each structure is given as a SMILES string. Entries with a potency or affinity are not part of this list. Activity calls are given as the source filed them.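 How the source made its calls: active means signal-lowering compounds whose fitted half-maximal concentration is at or below twice the top tested dose in every run; inconclusive means runs disagree, flat 30 to 70% inhibition, or poor curve fit; inactive means the rest.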

Chain of Protein S100-A4 (Homo sapiens) (P26447 whole entry, looked up): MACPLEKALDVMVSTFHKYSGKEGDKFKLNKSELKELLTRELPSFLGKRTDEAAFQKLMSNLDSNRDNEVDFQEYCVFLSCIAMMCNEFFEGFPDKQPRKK

This experiment addresses Protein S100-A4 (Homo sapiens) (UniProt P26447). Nature of the experiment: S100A4-myosin IIA binding inhibitor potency, dose response, biochemical, fluorescence polarization, cherry-picked hits (AID 687001).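 Further: 0% = DMSO neutral control wells and -100% = TFP positive control wells.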 The conditions noted are these: FP, S100A4/TAMRA-myosin IIA peptide binding; series mostly up to 11 µM. (In general: In fluorescence polarisation assays a small probe gives low polarisation when free and higher when bound to something large.)
`O=C(C[C@H]1CC[C@H](NC(=O)Nc2ccccc2F)[C@@H](CO)O1)NCc1ccc(-c2ccccc2)cc1`: the call was inactive.

For the molecule `CCCC(=O)Nc1ccc2c(c1)OC[C@@H](C)N(Cc1ccc(-c3ccccn3)cc1)C[C@H](C)[C@H](OC)CN(C)C2=O`, the outcome was inactive. The same measure, in the same setting: with `CO[C@H]1CN(C)C(=O)c2cc(NC(=O)C3CC3)ccc2OC[C@H](C)N(C(=O)CN(C)C)C[C@H]1C` the entry was “inactive”; with `Cc1cc(C(=O)N/N=C/c2ccccn2)c2ccccc2n1`, “inactive”.

`O=C(C[C@H]1C[C@@H]2c3cc(NC(=O)c4cccnc4)ccc3O[C@@H]2[C@H](CO)O1)NCc1ccncc1`: the call was inactive. Still for that read-out and setting: with `O=C(CCN1CCCCC1)N[C@H]1CC[C@@H](CCNS(=O)(=O)c2ccc(Cl)cc2)O[C@H]1CO` the entry was “inactive”. Consider `COc1ccc2[nH]c3c(c2c1)CCN1C(=O)N([C@@H](C)C(=O)NCc2ccccc2)C(=O)[C@]31C`, for which the result was inactive. `COc1cccc(NC(=O)N(C)C[C@H]2Oc3cc(C#CC4(O)CCCC4)ccc3S(=O)(=O)N([C@H](C)CO)C[C@H]2C)c1`: the outcome was inactive. Consider `CN1c2ccc(-c3cccc(C#N)c3)cc2[C@H]2[C@H](CCN2S(=O)(=O)c2ccccc2F)[C@H]1CO`, for which the call was inactive.

Take `O=C(Nc1ccc2c(c1)CN(Cc1ccco1)CC2)C1CCCO1` (centres undefined): the result was inactive. Still for that read-out and setting: with `COc1ccc(NC(=O)CN(C)C(=O)c2ccc(N3CCCC3)c([N+](=O)[O-])c2)cc1` the entry was “inactive”; with `COCC#Cc1cnc2c(c1)C(=O)N([C@H](C)CO)C[C@H](C)[C@H](CN(C)C(=O)C1CCC1)O2`, “inactive”. In the case of `CCOc1ccccc1N`, the molecule was classed as inactive. Consider `O=C(C[C@H]1C=C[C@H](NC(=O)CCN2CCCCC2)[C@H](CO)O1)Nc1nccs1`, for which the call was inactive. In the case of `Cc1cc2ccccc2n1CCNC(=O)Cc1cccc2ccccc12`, the molecule was called inactive. As to `Cc1ccc(S(=O)(=O)N2CCOCC2)cc1NC(=O)COC(=O)Cc1cccs1`, the call was inactive.

On to `Cc1ccc(S(=O)(=O)N(C)C[C@@H]2OCCCC[C@@H](C)Oc3ccc(NS(C)(=O)=O)cc3C(=O)N([C@@H](C)CO)C[C@@H]2C)cc1`, for which the molecule was classed as inactive. With `COc1ccccc1-c1noc2c1C(=O)N(Cc1cn(-c3ccc(Cl)cc3)nn1)CC2`, the call was inactive. As to `Cc1nc(Nc2cccc(O)c2)c2oc3ccccc3c2n1`, the molecule was called inactive. Take `COc1cccc(NC(=O)N(C)C[C@@H]2OCc3ccccc3-c3c(n(C)c4ccccc34)C(=O)N([C@@H](C)CO)C[C@@H]2C)c1`: the molecule was classed as inactive. Take `CN(C)Cc1cn(CC[C@H]2CC[C@H](NC(=O)Cc3cccnc3)[C@H](CO)O2)nn1`: the outcome was inactive.

`CCOc1ccc(S(=O)(=O)N2CCCC(C(=O)NCC3CCCO3)C2)cc1Cl` (centres undefined): the outcome was inactive. Take `Cc1ccc(/C=C2/SC(=O)N(CC(=O)N3CCOCC3)C2=O)s1`: the activity change, negative = inhibition is 7.53% [at 2.6 µM] (inactive). In the case of `C[C@H](NC(=O)C[C@@H]1CC[C@H](NC(=O)C2CCOCC2)[C@@H](CO)O1)c1ccccc1`, the molecule was classed as inactive.

Take `C[C@@H]1CN([C@H](C)CO)C(=O)c2cc(C3=CCCC3)cnc2O[C@@H]1CN(C)Cc1ccc(F)cc1`: the molecule was called inactive. For the molecule `Cc1noc(C)c1S(=O)(=O)N(C)C[C@@H]1OCCCC[C@H](C)Oc2ccc(NC(=O)C3CCCCC3)cc2C(=O)N([C@H](C)CO)C[C@H]1C`, the molecule was classed as inactive. Still for that read-out and setting: with `CCCc1cn(CC[C@@H]2CC[C@H](NC(=O)C3CCCC3)[C@H](CO)O2)nn1` the entry was “inactive”. Take `CCN1CCN(c2ccc(N3CCN(S(=O)(=O)c4ccc(C)c([N+](=O)[O-])c4)CC3)nn2)CC1`: the molecule was classed as inactive.

Turning to `CN1C(=O)c2cc(NC(=O)Cc3cccs3)ccc2OC[C@H]2O[C@H](CC(=O)N[C@H]3CCN(Cc4ccccc4)C3)CC[C@@H]21`, the call was inactive. On the same count and under the same terms, with `CC(=O)Nc1ccc(Nc2nnc(-c3ccc(C)c(S(N)(=O)=O)c3)c3ccccc23)cc1` the entry was “inactive”; with `Cc1cc(=O)n2nc(N3CCC(C(=O)NCc4ccccc4)CC3)sc2n1`, “inactive”. In the case of `O=C(NCCS(=O)(=O)NCCCc1ccccc1)c1ccccc1`, the molecule was classed as inactive. Still for that read-out and setting: with `C[C@@H](NC(=O)C[C@H]1C=C[C@@H](NC(=O)C2CCC2)[C@H](CO)O1)c1ccccc1` the entry was “inactive”; with `COC(=O)[C@@]12C[C@@H](CC(=O)N3CCN(C(=O)c4ccco4)CC3)C(=O)N(CCc3ccc(OC)c(OC)c3)C1=CCC(C)(C)C2`, “inactive”; with `COc1ccc(CN2C(=O)c3ccccc3C2c2nnnn2Cc2ccccc2)cc1OC` (centres undefined), “inactive”. The same measure, in the same setting: with `Cc1ccc(C)c(N2CCN(S(=O)(=O)c3c(C)[nH]c(C)c3C(=O)N3CCCCC3)CC2)c1` the entry was “inactive”.

Turning to `Oc1cccc(-c2sc3ccccc3c2-c2ccc(OCCN3CCCCC3)cc2)c1`, the call was inactive. The same measure, in the same setting: with `CCOC(=O)[C@]12CCC=C1N(Cc1cccc3ccccc13)C(=O)[C@H](CC(=O)N1CCOCC1)C2` the entry was “inactive”; with `CCC(c1nc2ccccc2[nH]1)n1c(-c2cnccn2)nc2ccccc21` (centres undefined), “inactive”.
